Source: PubChem BioAssay (NCATS)
“And” between values parts separate entries of the source, which are not always exact repeats. Equal values may be shown once. Unmarked numbers belong to inactive results. Records with an inconclusive call do not appear. A call without a number means that no potency is given here. The source made the active and inactive calls. Unless noted, calls come from the whole dose curve; as a rule, active = well fitted curve in the direction sought with a large enough effect; inconclusive = small, poorly fitted or top-dose-only effect, or another doubt; inactive = no such curve, though single readings can be large; an effect the other way counts as inactive or inconclusive.

Key:
[1] = biological target: Mitogen-activated protein kinase 10 (Mus musculus) (UniProt Q61831); test: JNK3 AlphaScreen Assay (AID 530; active = well fitted curve in either direction with a large enough effect, not every such curve was filed as active;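 note: kinase came from lysate of stimulated human HepG2 cells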; note: potency is the fitted concentration of half-maximal effect)
Outline: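 Phosphorylation of biotinylated GST-cJun(1-79) at Ser73 is measured by AlphaScreen proximity luminescence. Enzyme is JNK3 in HepG2 lysates activated with interleukin-1beta and tumor necrosis factor alpha; ATP is 10 uM final.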

[2] = Cell Viability - HUV-EC-C (AID 542);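 note: cells exposed to compound for 40 hours; nearly all actives have a fitted effect of over 35% in size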
Outline: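 CellTiter-Glo luminescence measured ATP loss in HUV-EC-C cells (1000/well) after 40 hr compound exposure at 37 °C, in complete culture medium. Concentration-response data were Hill-fitted to give AC50.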

[3] = Cell Viability - H-4-II-E (AID 543);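 note: cells exposed to compound for 40 hours; nearly all actives have a fitted effect of over 35% in size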
Outline: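 CellTiter-Glo luminescence (intracellular ATP) measured after 40 h compound exposure at 37 °C in H-4-II-E rat hepatoma cells seeded at 1500/well. Values are AC50s fitted with the standard Hill equation.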

[4] = Cell Viability - SH-SY5Y (AID 544);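 note: cells exposed to compound for 40 hours; nearly all actives have a fitted effect of over 55% in size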
Outline: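 Cytotoxicity measured via ATP-dependent luciferase luminescence (CellTiter-Glo) following 40 h, 37 °C exposure of 1500 SH-SY5Y cells per well. Concentration-response data were fitted with the standard Hill equation to give AC50.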

[5] = Cell Viability - Renal Proximal Tubule (AID 545); settings: renal proximal tubule cells viability, primary cells of rat origin; at 91.7 µM (top of the series);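 note: cells exposed to compound for 40 hours; nearly all actives have a fitted effect of over 40% in size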
Outline: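 Primary rat renal proximal tubule cells (1000/well) were treated with compounds for 40 hr at 37 °C in complete medium. Intracellular ATP was measured by CellTiter-Glo luminescence, and AC50 values came from Hill-equation fits of concentration-response data.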

[6] = Cellular Toxicity (caspase-3) HepG2 (AID 654);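 note: cells exposed to compound for 16 hours before reading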
Outline: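 Caspase 3/7 activation is measured as a luminescence increase (aminoluciferin substrate) after 16 h compound exposure of human hepatocarcinoma HepG2 cells. AC50 values are Hill fits, scaled between DMSO baseline and 100 uM tamoxifen stimulation.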

[7] = Cellular Toxicity (caspase-3) Jurkat (AID 655); settings: Jurkat caspase-3 activation, luminescence, DMSO = 0%, tamoxifen = 100%; at 92.2 µM (top of the series);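 note: cells exposed to compound for 16 h at 37 °C before reading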
Outline: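 Jurkat cells (5000/well) in complete medium were treated with compounds for 16 hr at 37 °C, then Caspase-Glo 3/7 luminescence was read after 20 min at room temperature. Data normalized to DMSO (basal) and 100 uM tamoxifen (100%); AC50 from Hill fit.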

[8] = Cellular Toxicity (caspase-3) HUV-EC-C (AID 656)
Outline: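 HUV-EC-C endothelial cells, 1000/well, were pre-incubated 5 hr at 37°C, then exposed to compounds for 16 hr at 37°C. Caspase-Glo 3/7 luminescence was read after 20 min at room temperature. AC50 came from Hill fits, normalized to DMSO and 100 uM tamoxifen.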

[9] = Cellular Toxicity (caspase-3) SHSY5Y (AID 657)
Outline: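 SH-SY5Y human neuroblastoma cells (1500/well) were treated with compounds for 16 h at 37 °C, then Caspase-Glo 3/7 luminescence was read after 1 h at room temperature. Data normalized to DMSO and 10 uM staurosporine; AC50 from Hill fits.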

[10] = Cellular Toxicity (caspase-3) BJ (AID 658)
Outline: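 Plated BJ cells (1000/well) rested 5 hr, received compound for 16 hr at 37 °C, then Caspase-Glo 3/7 reagent for 1 hr at room temperature before luminescence reading.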

[11] = Cellular Toxicity (caspase-3) MRC-5 (AID 659)
Outline: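 Apoptosis readout in MRC-5 cells: luciferase light generated after caspase 3/7 cleaves a peptide-aminoluciferin substrate, measured post 16 hr compound incubation at 37 °C.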

[12] = Cellular Toxicity (caspase-3) Mesangial (AID 660);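 note: combined caspase 3 and 7 activity read by Caspase-Glo luminescence; cells exposed to compound for 16 h before the caspase read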
Outline: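 Caspase 3/7 activation measured by Caspase-Glo 3/7 luminescence (20 min, room temperature) following 16 h exposure of mesangial cells (1000/well); AC50 from Hill-equation fit, normalized to DMSO and 100 uM tamoxifen.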

[13] = Cellular Toxicity (caspase-3) H-4-II-E (AID 663); settings: Potency: caspase-3 activation;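 note: cells exposed to compound for 16 hr before readout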
Outline: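 Caspase 3/7 activation measured in H-4-II-E cells in complete culture medium after 16 hr treatment at 37 °C, using luciferase-coupled substrate readout; AC50 values come from Hill-equation fits of normalized concentration-response data.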

[14] = Cellular Toxicity (caspase-3) Hek293 (AID 664);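 note: cells exposed to compound for 16 h at 37 °C before readout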
Outline: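 Concentration-response qHTS: caspase 3/7 activation measured by luminescent aminoluciferin substrate cleavage after 16 h compound exposure of Hek 293 cells. AC50 from Hill equation, with DMSO as basal and 100 uM tamoxifen as 100%.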

[15] = biological target: Glucocorticoid receptor (Homo sapiens) (UniProt P04150); test: qHTS assay for small molecule agonists of glucocorticoid receptor signaling (AID 588532; active = well fitted curve in the direction sought with a large enough effect in the signal ratio, with a control signal flat; the % refers to the signal ratio); settings: HeLa MMTV-bla, beta-lactamase ratio, agonist, 18 h; active compounds read high; percent of dexamethasone control, DMSO zero
Sequence of Glucocorticoid receptor (Homo sapiens) (P04150 whole entry, looked up): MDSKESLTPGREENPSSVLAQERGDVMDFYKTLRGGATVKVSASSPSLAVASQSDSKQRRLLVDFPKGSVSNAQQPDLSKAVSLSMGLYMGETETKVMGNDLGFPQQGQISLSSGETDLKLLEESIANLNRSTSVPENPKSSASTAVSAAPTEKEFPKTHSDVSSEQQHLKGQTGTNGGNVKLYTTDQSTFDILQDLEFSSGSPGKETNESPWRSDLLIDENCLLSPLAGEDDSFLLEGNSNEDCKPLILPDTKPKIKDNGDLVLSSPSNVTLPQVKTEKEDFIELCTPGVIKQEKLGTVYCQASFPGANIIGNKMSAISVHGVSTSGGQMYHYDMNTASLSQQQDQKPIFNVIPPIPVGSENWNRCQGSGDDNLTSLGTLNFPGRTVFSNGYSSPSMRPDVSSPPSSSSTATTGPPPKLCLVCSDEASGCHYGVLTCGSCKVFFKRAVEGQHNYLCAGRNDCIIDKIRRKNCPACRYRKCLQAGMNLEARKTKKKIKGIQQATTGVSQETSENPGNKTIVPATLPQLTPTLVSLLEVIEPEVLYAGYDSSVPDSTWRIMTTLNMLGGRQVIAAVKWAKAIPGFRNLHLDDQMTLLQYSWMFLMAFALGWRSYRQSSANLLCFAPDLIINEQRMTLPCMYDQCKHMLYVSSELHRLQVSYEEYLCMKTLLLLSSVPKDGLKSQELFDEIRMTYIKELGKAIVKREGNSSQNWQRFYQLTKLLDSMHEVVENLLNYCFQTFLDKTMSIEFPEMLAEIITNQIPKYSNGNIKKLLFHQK
Outline: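 MMTV-bla HeLa, beta-lactamase reporter; medium with 1% charcoal/dextran-stripped FBS; cpds up to 92 uM, 18 h, 37 C; CCF4 readout 460/530 nm; Hill fit → EC50, efficacy vs 0.1 uM dexamethasone = 100%.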

[16] = biological target: Vitamin D3 receptor (Homo sapiens) (UniProt P11473); test: qHTS assay for small molecule agonists of vitamin D receptor signaling (AID 588543; calls by dose curve)
Sequence of Vitamin D3 receptor (Homo sapiens) (P11473 whole entry, looked up): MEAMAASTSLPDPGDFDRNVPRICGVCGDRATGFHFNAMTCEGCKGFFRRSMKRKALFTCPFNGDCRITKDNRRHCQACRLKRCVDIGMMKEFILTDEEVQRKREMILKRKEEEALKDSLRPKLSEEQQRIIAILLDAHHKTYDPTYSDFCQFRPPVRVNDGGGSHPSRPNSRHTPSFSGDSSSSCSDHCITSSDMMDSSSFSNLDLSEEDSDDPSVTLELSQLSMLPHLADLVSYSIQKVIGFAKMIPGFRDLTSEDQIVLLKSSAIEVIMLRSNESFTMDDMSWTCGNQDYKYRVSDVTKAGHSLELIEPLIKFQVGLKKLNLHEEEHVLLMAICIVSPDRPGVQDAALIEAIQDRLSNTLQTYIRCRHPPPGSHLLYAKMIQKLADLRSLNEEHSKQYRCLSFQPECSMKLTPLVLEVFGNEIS
Outline: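 GeneBLAzer VDR-UAS-bla HEK293T cells in 2% charcoal-stripped FBS medium were dosed with compound titrations for 16 h at 37 °C; CCF4 β-lactamase readout (405 nm ex, 460/530 nm em). EC50 and efficacy from Hill fits, normalized to 50 nM calcitriol (100%) and DMSO (0%).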

[17] = biological target: Thyroid hormone receptor beta (Homo sapiens) (UniProt P10828); test: qHTS assay for small molecule antagonists of thyroid hormone receptor beta signaling (AID 588547; active = well fitted inhibition curve with a large enough effect in the signal ratio, with a control signal flat, not every such curve was filed as active; the % refers to the signal ratio;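 note: cells stimulated with 0.4 nM T3 agonist during compound exposure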); settings: TR-UAS-bla HEK293, beta-lactamase ratio, antagonist mode, 18 h
Sequence of Thyroid hormone receptor beta (Homo sapiens) (P10828 whole entry, looked up): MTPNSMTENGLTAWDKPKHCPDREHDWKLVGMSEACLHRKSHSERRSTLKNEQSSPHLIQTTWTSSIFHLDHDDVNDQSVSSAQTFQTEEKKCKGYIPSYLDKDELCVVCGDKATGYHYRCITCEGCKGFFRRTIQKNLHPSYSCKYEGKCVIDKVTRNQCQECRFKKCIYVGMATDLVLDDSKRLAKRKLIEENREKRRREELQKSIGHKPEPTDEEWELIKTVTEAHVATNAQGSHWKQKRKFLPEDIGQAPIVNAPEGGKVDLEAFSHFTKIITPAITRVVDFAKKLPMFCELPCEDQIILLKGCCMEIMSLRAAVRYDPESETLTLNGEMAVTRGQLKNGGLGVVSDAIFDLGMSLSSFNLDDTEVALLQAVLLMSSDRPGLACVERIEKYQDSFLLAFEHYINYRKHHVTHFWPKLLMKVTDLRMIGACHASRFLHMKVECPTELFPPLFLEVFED
Outline: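 TR-UAS-bla GripTite HEK293 cells in 2% charcoal/dextran FBS medium were preincubated 4 h at 37 C, given compound (0.59 nM to 92 uM) plus 0.4 nM T3 (final) for 18 h, then CCF4 for 2 h at RT; Hill fit gave IC50.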

[18] = biological target: Voltage-gated inwardly rectifying potassium channel KCNH2 (Homo sapiens) (UniProt Q12809); test: qHTS Assay for Small Molecule Inhibitors of the Human hERG Channel Activity (AID 588834);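 note: top concentration of the series differs between compounds; lower thallium flux fluorescence means stronger hERG block; nearly all actives have a fitted effect of over 50% in size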
Sequence of Voltage-gated inwardly rectifying potassium channel KCNH2 (Homo sapiens) (Q12809 whole entry, looked up): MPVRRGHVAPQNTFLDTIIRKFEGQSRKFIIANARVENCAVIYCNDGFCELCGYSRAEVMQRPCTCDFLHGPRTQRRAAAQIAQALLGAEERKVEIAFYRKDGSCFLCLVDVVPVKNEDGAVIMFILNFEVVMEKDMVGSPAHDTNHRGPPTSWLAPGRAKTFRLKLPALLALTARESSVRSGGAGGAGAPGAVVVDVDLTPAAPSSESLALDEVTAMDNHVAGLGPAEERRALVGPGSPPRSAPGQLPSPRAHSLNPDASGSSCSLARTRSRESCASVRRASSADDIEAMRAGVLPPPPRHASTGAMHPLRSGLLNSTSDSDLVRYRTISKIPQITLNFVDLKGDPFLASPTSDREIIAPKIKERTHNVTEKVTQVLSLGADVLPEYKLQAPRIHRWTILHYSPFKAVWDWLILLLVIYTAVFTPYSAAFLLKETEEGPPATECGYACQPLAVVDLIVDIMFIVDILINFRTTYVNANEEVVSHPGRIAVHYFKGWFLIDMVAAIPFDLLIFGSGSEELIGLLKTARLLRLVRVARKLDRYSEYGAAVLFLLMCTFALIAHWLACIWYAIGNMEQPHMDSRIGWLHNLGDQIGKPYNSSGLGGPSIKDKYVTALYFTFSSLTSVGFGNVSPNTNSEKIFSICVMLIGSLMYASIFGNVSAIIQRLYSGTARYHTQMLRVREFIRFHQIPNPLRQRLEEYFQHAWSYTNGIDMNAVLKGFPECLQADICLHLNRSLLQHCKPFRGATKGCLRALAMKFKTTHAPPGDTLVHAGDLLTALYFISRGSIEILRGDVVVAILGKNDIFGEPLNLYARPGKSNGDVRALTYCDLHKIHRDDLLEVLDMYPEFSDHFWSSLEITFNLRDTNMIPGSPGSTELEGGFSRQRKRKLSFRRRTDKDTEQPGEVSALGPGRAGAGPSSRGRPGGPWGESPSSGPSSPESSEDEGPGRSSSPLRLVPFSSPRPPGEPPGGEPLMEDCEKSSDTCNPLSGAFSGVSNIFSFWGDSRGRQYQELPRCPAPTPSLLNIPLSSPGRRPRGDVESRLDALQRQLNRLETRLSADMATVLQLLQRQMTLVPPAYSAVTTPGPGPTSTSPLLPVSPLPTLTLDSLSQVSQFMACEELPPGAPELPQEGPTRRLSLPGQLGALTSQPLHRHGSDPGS
Outline: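 In hERG-transduced U2OS cells, dye-loaded for 1 hr at room temperature in dark, test compounds incubated 10 min at 37 °C before thallium stimulation. AC50 values derived by Hill modelling of concentration-response.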

[19] = qHTS assay for small molecule activators of the p53 signaling pathway (AID 651743; active = well fitted activation curve with a large enough effect in the signal ratio, not every such curve was filed as active; the % refers to the signal ratio); settings: HCT-116 p53RE-bla, beta-lactamase FRET ratio, 16 h; activation: active compounds read high
Outline: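 Agonist-mode quantitative HTS in HCT-116 cells carrying a p53-response-element beta-lactamase reporter; 16 h compound treatment at 37 C, then FRET substrate loading for 2 h at room temperature and fluorescence read.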

[20] = biological target: Tumor necrosis factor (Homo sapiens) (UniProt P01375); test: qHTS assay to identify small molecules that stimulate Tumor Necrosis Factor-alpha (TNF-alpha) secretion (AID 651757; active = well fitted curve in the direction sought with a large enough effect in the signal ratio; the % refers to the signal ratio)
Sequence of Tumor necrosis factor (Homo sapiens) (P01375 whole entry, looked up): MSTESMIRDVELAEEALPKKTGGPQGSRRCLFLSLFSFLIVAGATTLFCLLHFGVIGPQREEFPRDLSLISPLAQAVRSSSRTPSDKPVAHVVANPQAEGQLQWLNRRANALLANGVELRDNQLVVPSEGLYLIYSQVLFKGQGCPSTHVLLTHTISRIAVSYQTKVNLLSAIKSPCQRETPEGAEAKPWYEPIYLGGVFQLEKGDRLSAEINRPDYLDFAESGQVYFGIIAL
Outline: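 Secreted TNF-alpha quantified by TR-FRET sandwich of two labeled anti-TNF-alpha antibodies, incubated 3 hr at room temperature. Preceded by 17 hr, 37 C compound treatment of THP-1 cells at 3000 cells/well.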

Row | SMILES | Potency [1] | outcome [2] | Potency [3] | Potency [4] | activity change, negative = cytotoxicity [5] | outcome [6] | caspase-3 activation [7] | outcome [8] | outcome [9] | outcome [10] | outcome [11] | outcome [12] | Potency [13] | outcome [14] | activation [15] | outcome [16] | activity change % (negative = inhibition) [17] | Potency [18] | activation [19] | outcome [20]
1 | O=C1CCc2ccccc2O1 | inactive | inactive | inactive | inactive | -10.3% | inactive | 1.5% | inactive | inactive | inactive | inactive | inactive | inactive | inactive | -2.22% | inactive | -1.36% | inactive | -0.942% | inactive
2 | Cc1cccc(O)c1 | – | – | – | – | – | – | – | – | – | – | – | – | – | – | 1.46% and -4.97% | – | -9.11% and -4.09% | – | -5.47% and -2.85% | –
3 | O=S(=O)(O)c1ccccc1 | inactive | inactive | inactive | inactive | -1.46% | inactive | 0.148% | inactive | inactive | inactive | inactive | inactive | inactive | inactive | -5.18% | inactive | – | inactive | – | inactive
4 | O[C@@H]([C@H](O)[C@@H](O)CBr)[C@@H](O)CBr | inactive | inactive | inactive | inactive | 2.79% | inactive | 0.213% | inactive | inactive | inactive | inactive | inactive | inactive | inactive | – | inactive | -6.77% | inactive | 4.39% | inactive
5 | CC1(C)S[C@@H]2[C@H](NC(=O)COc3ccccc3)C(=O)N2[C@H]1C(=O)O | – | – | – | – | – | – | – | – | – | – | – | – | – | – | 10.3% | inactive | – | – | -0.552% | –
6 | O=c1cc(-c2cccc(O)c2)oc2c(O)c(O)ccc12 | 7.94 µM (active) | – | – | – | – | – | – | – | – | – | – | – | – | – | – | – | – | – | – | –
7 | O=C(O)c1ccccc1C(c1ccc(O)cc1)c1ccc(O)cc1 | inactive | inactive | inactive | inactive | 1.41% | inactive | 1.36% | inactive | inactive | inactive | inactive | inactive | inactive | inactive | -2.81% and -6.49% | – | 4.41% and 9.59% | inactive | – | inactive
8 | c1ccc2scnc2c1 | inactive | inactive | inactive | inactive | -4.16% | inactive | -0.459% | inactive | inactive | inactive | inactive | inactive | inactive | inactive | -6.61% | inactive | 10.2% | inactive | 0.66% | inactive
